About 7,900 targets were measured; listed, in parts, are those with a hit and a random draw of the rest. About 0.6% of all pairs of compound and target were hits. Values without a mark were called inactive.
Legend:
Assay in all cases: log2 fold change, soluble protein after heating vs DMSO (PISA); higher = thermal stabilisation; K562 cells, 10 uM, 30 min; active = over 0.2 and 3.5 SD of the protein, either way, in both replicates (recomputed)
[1] = compound: NC(=O)Nc1cc(-c2cccc(F)c2)sc1C(=O)N[C@H]1CCCNC1
Procedure, shortened: (§1)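 K562 cells at 2×10^6 cells/mL were treated for 30 min with 10 μM compound, and aliquots were heated for 3 min over 48°C-58°C before pooling. Extraction used PBS with 0.5% NP-40 at 4°C, and soluble protein was the supernatant after 21,000xg for 90 min, measured by TMTpro 16plex LC-MS/MS with channel sums equalised. Thermal stability values, relative to control samples and from duplicates, are log2 fold changes.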

[2] = compound: NC(=O)c1cnc(N[C@@H]2CCCC[C@@H]2N)nc1Nc1cccc(-n2nccn2)c1
Procedure, shortened: as §1

[3] = compound: NC1(c2ccc(-c3nc4ccn5c(=O)[nH]nc5c4cc3-c3ccccc3)cc2)CCC1
Procedure, shortened: as §1

[4] = compound: NCC(=O)Nc1ccc(-n2nc(C(F)(F)F)cc2-c2ccc3c(ccc4ccccc43)c2)cc1
Procedure, shortened: as §1

[5] = compound: Nc1ccccc1NC(=O)c1ccc(CNC(=O)OCc2cccnc2)cc1 [entinostat]
Procedure, shortened: as §1

[6] = compound: O=C(CCCCCCC(=O)Nc1ccccc1)NO [vorinostat]
Procedure, shortened: as §1

[7] = compound: O=C(CCCCCCNC(=O)c1cnc(N(c2ccccc2)c2ccccc2Cl)nc1)NO [citarinostat]
Procedure, shortened: as §1

[8] = compound: O=C(O)c1ccc2c(c1)nc(Nc1cccc(Cl)c1)c1ccncc12 [silmitasertib]
Procedure, shortened: as §1

[9] = compound: O=C1NC(=O)C(c2cnc3ccccn23)=C1c1cn2c3c(cc(F)cc13)CN(C(=O)N1CCCCC1)CC2
Procedure, shortened: as §1

[10] = compound: c1cc(OCCN2CCCCC2)cc(-c2n[nH]c3ccc(-c4nnc[nH]4)cc23)c1
Procedure, shortened: as §1

[11] = compound: c1cn2cc(-c3ccc4cn[nH]c4c3)nc(Nc3ccc(N4CCOCC4)cc3)c2n1 [entospletinib]
Procedure, shortened: as §1

Sequence of UniProt Q9UIQ6 (Q9UIQ6 whole entry, looked up): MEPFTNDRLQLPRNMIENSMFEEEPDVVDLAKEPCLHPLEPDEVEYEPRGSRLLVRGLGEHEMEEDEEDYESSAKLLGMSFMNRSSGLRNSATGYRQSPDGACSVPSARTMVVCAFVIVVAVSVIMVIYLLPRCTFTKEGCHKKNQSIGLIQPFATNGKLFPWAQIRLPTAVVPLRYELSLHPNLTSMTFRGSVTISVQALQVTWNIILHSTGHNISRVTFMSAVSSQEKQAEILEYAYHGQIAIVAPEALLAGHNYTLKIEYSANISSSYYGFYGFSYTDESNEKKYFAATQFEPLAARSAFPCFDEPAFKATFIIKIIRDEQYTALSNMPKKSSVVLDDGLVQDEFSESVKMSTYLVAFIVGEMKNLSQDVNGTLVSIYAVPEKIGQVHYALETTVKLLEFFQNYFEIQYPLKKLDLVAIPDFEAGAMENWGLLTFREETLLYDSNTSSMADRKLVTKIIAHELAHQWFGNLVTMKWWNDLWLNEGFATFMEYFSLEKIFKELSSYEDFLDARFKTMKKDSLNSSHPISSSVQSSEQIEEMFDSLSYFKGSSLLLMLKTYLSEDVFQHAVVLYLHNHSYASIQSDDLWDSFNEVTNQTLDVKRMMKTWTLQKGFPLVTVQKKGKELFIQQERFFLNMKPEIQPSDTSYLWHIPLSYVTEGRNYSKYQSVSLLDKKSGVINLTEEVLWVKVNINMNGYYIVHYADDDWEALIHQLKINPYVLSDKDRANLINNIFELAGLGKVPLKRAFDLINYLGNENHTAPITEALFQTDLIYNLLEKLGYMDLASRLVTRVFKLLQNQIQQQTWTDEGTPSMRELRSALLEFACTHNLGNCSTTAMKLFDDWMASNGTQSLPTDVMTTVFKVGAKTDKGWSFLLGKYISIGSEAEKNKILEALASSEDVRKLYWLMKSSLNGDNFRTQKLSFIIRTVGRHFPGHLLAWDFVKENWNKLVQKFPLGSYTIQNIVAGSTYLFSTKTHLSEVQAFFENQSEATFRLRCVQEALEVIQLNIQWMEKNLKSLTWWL
Sequence of UniProt Q16644 (Q16644 whole entry, looked up): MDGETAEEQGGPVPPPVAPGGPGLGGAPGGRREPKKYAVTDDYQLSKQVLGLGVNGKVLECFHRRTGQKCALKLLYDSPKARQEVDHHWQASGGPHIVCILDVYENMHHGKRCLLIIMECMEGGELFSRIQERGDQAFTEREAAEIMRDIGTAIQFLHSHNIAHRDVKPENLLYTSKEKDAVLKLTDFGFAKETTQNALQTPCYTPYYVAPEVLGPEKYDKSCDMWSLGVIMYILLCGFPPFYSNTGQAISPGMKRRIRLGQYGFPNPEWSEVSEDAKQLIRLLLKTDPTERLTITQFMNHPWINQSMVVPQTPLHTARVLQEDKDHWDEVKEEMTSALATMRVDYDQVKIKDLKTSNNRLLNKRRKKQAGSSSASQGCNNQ
Sequence of UniProt P45983 (P45983 whole entry, looked up): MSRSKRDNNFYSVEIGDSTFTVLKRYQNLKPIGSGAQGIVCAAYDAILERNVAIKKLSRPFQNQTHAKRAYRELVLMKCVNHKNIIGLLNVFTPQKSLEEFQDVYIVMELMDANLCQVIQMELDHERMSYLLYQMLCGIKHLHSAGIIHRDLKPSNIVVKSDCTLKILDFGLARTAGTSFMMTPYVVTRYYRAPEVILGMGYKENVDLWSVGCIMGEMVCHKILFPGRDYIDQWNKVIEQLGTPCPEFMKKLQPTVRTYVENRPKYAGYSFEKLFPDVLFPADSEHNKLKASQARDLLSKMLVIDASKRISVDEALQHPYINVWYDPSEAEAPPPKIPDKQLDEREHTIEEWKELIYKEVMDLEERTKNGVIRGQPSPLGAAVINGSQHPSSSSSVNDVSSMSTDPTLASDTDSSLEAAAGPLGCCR
Sequence of UniProt Q8IWB1 (Q8IWB1 whole entry, looked up): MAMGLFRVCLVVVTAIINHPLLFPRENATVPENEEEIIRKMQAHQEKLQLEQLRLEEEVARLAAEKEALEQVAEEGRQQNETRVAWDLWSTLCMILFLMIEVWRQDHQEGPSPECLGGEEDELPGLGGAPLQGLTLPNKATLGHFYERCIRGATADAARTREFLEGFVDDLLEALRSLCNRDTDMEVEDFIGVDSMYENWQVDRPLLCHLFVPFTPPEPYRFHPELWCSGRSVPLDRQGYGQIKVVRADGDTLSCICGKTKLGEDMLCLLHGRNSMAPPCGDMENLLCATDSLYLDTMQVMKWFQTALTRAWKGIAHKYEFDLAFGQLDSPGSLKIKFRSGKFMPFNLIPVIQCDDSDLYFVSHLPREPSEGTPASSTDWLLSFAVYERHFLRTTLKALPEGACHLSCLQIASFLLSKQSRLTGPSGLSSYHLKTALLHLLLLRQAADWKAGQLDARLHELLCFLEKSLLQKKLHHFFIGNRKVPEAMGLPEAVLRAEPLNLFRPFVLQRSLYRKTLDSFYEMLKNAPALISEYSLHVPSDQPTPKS
Sequence of UniProt P02545 (P02545 whole entry, looked up): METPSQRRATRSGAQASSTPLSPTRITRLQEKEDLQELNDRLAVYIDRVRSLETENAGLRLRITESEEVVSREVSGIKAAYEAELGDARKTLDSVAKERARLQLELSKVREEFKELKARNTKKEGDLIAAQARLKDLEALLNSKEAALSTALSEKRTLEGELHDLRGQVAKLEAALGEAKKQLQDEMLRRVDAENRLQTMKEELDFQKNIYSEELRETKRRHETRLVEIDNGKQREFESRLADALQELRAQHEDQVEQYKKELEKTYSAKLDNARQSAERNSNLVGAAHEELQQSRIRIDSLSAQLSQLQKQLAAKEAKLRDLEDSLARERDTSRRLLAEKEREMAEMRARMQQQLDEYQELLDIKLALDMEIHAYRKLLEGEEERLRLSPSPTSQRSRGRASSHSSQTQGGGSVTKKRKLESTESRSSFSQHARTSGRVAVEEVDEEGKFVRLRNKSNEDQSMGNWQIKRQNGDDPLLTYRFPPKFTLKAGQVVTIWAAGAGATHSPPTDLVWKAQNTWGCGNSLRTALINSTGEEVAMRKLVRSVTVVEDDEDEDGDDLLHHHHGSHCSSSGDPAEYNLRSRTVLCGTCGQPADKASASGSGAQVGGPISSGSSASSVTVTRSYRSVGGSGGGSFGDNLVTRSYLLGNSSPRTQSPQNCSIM
Sequence of UniProt Q13422 (Q13422 whole entry, looked up): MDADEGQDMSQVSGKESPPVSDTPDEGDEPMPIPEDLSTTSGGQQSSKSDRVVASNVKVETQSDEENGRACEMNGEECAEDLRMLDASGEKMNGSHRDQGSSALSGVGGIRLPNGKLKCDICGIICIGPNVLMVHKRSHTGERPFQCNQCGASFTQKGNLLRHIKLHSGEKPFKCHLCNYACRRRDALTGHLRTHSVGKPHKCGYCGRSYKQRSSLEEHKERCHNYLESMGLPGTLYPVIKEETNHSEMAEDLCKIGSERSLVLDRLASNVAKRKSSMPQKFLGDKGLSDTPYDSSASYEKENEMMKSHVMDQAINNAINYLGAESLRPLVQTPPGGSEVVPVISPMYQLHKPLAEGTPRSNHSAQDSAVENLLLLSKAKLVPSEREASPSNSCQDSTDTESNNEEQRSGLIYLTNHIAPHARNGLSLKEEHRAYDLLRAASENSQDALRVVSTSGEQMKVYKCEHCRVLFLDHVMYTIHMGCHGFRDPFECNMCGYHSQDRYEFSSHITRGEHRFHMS
Sequence of UniProt Q9Y496 (Q9Y496 whole entry, looked up): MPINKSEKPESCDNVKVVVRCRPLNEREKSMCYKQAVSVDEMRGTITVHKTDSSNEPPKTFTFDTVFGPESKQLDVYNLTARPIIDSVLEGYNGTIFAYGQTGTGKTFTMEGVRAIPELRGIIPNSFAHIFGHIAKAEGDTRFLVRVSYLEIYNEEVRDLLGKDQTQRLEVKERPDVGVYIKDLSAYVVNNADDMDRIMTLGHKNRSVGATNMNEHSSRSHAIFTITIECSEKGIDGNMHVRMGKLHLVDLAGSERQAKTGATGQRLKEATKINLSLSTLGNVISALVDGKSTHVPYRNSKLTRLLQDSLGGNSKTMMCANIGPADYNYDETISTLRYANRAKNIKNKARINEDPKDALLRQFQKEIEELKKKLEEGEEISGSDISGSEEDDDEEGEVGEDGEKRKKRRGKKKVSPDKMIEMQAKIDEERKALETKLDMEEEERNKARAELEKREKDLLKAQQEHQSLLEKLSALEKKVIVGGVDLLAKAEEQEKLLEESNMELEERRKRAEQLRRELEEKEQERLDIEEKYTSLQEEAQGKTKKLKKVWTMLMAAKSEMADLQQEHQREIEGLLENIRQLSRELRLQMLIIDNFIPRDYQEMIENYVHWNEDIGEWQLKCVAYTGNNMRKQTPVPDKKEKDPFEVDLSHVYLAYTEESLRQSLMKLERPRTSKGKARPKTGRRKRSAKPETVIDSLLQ
Sequence of UniProt Q4G0J3 (Q4G0J3 whole entry, looked up): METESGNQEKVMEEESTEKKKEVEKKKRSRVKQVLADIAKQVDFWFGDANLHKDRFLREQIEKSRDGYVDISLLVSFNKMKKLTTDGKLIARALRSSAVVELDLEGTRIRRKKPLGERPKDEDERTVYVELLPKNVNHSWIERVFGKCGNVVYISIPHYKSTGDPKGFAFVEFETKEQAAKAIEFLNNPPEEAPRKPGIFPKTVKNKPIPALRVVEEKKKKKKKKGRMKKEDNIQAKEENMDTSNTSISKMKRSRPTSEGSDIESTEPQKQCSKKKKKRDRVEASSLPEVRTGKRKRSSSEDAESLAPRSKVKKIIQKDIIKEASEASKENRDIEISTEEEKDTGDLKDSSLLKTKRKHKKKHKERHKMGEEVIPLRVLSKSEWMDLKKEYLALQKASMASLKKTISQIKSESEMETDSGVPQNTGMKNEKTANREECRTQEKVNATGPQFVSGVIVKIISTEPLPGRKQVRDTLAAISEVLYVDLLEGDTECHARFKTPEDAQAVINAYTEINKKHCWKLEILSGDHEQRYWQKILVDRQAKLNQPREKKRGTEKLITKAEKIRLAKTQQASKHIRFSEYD

Row | Target | log2 fold change [1] | log2 fold change [2] | log2 fold change [3] | log2 fold change [4] | log2 fold change [5] | log2 fold change [6] | log2 fold change [7] | log2 fold change [8] | log2 fold change [9] | log2 fold change [10] | log2 fold change [11]
1 | LNPEP (UniProt Q9UIQ6) | 0.037 | 0.011 | -0.037 | 0.019 | -0.028 | -0.007 | 0.056 | 0.002 | 0.004 | -0.022 | 0.013
2 | LARP7 isoform 3 (UniProt Q4G0J3) | -0.011 | -0.116 | -0.129 | -0.019 | -0.007 | 0.082 | 0.043 | 0.03 | -0.034 | -0.065 | 0.006
3 | KIF3B (UniProt O15066) | -0.016 | -0.029 | -0.091 | -0.128 | -0.016 | -0.179 | 0.053 | -0.086 | -0.112 | 0.215 | 0.23
4 | MAP1LC3B2 (UniProt A6NCE7) | -0.023 | -0.022 | -0.128 | -0.085 | 0.012 | -0.058 | 0.046 | -0.015 | -0.001 | -0.103 | -0.001
5 | KIF3A (UniProt Q9Y496) | 0.075 | 0.078 | -0.011 | -0.014 | -0.011 | -0.137 | -0.076 | -0.068 | -0.048 | -0.051 | 0.491 (active)
6 | ITIH4 (UniProt Q14624) | 0.064 | -0.041 | -0.136 | -0.054 | 0.048 | 0.343 | 0.054 | 0.083 | -0.005 | 0.275 | 0.124
7 | KHDC4 (UniProt Q7Z7F0) | -0.017 | -0.003 | -0.078 | -0.034 | 0.009 | 0.028 | 0.08 | 0.01 | -0.155 | -0.052 | -0.051
8 | IKZF1 (UniProt Q13422) | 0.164 | -0.084 | 0.21 | -0.03 | 0.064 | 0.003 | 0.019 | -0.202 | 0.004 | -0.061 | 0.042
9 | MFN2 (UniProt O95140) | -0.081 | -0.088 | -0.104 | -0.168 | 0.014 | -0.019 | -0.021 | -0.024 | -0.019 | -0.008 | -0.004
10 | ITPRIP (UniProt Q8IWB1) | -0.041 | -0.031 | -0.373 (active) | -0.021 | -0.01 | -0.08 | -0.076 | -0.009 | 0.019 | -0.06 | -0.005
11 | LMNA (UniProt P02545) | 0.205 | -0.013 | 0.024 | 0.047 | -0.004 | -0.026 | 0.039 | 0.015 | -0.075 | -0.068 | -0.025
12 | MAP3K20 (UniProt Q9NYL2) | -0.008 | 0.035 | -0.012 | -0.03 | 0.019 | 0 | 0.002 | 0.031 | 0.026 | -0.09 | -0.007
13 | MAPKAPK3 (UniProt Q16644) | 0.147 | -0.024 | -0.125 | -0.052 | -0.068 | -0.006 | -0.012 | 0.18 | -0.141 | 0.05 | 0.001
14 | MAPK8 isoform 3 (UniProt P45983) | -0.05 | -0.02 | -0.062 | -0.05 | 0.001 | -0.027 | -0.049 | 0.008 | -0.044 | 0.362 | -0.038

From the supplement of paper PMC10849652
